# Measured values from the supplement of paper PMC12067093, “Discovery and optimisation of a covalent ligand for TRIM25 and its application to targeted protein ubiquitination” (Chemical Science, 2025).
# The full data set covers some 21,000 targets. This sample favours those with the largest changes.
# Biological target: XPOT_O43592_877_HIVPACFLAPLK (UniProt O43592)
# Experiment: probe-labelled cysteine peptide fold change vs DMSO (competition) (log2 fold change); higher = less target engagement (more negative = stronger competition)
# Conditions: THP-1, incubation time: 4 h
# 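Further: competitive chemoproteomic profiling in live THP-1 cells with an iodoacetamide desthiobiotin (IA-DTB) probe, comparing probe-labelled peptide intensities in compound-treated cells against DMSO-treated controls.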
# Chain of UniProt O43592 (O43592 whole entry, looked up): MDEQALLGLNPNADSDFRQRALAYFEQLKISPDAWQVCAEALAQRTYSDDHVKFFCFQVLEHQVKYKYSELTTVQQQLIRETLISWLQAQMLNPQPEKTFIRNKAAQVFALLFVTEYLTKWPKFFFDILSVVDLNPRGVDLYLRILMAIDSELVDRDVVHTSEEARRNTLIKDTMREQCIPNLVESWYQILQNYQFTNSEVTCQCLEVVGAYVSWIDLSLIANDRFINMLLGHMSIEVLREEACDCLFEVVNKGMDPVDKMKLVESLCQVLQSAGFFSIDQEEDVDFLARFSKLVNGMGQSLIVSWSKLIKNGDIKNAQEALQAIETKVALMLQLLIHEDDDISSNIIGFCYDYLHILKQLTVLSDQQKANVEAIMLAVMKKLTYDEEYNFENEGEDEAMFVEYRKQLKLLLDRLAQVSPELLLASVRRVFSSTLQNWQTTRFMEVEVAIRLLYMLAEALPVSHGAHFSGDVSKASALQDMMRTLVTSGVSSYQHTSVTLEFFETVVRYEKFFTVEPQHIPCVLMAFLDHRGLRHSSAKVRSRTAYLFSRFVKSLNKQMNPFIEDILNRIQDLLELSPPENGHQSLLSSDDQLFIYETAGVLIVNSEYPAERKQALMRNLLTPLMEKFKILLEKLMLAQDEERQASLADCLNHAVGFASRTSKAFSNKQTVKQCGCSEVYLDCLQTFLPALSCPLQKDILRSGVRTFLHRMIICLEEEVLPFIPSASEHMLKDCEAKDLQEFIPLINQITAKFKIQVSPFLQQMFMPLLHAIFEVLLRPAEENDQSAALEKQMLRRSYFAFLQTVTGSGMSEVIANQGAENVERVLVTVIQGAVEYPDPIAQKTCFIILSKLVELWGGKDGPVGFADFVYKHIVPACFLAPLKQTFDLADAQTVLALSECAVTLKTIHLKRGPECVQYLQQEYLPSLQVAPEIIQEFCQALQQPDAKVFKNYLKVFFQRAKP
structure (smiles),measurement,setting,value
CC1Cc2ccccc2N1C(=O)C1CCCN(C(=O)CCl)C1 (mixture of isomers) [TRIM25 ligand 11 (diastereomer mixture)],probe-labelled cysteine peptide fold change,10 µM,0.0433
same,probe-labelled cysteine peptide fold change,50 µM,0.0734
